From PubChem BioAssay AID2315 (National Center for Advancing Translational Sciences (NCATS), 2010)
The campaign covered roughly 290,000 compounds. About 27,000 (9.3%) were called active. Rule as the data show it: active = inhibition mostly above about 28% (no sharp cut-off); inactive = mostly below about 43%. What follows is part of a selection rich in actives, with near analogues and random picks from the rest.

assay: A qHTS for Small Molecule Inhibitors of Shiga Toxin; details: Vero cells, Shiga toxin protein synthesis inhibition reporter; at 38.7 µM, hits give high values; as to inhibition: 0% is about no effect

Structure (SMILES)	inhibition
CC(=O)Nc1ccc(S(=O)(=O)N2CCC(C(=O)NC3CC3)CC2)cc1	-3.15% (inactive)
O=C(Nc1sc2c(c1C(=O)O)CCC2)c1ccccc1F	15% (inactive)
CN(C)S(=O)(=O)N1CCC(Oc2cccc(C(=O)NCCCC3CCCC3)c2)CC1	56.6% (active)
Cc1ccc(NC(=S)N2CCCC(c3ccccc3)=N2)cc1	-2.73% (inactive)
Cc1ccc(NC(=O)CSc2nnc(CNC(=O)c3ccccc3F)o2)cc1Cl	-10.8% (inactive)
O=c1cc(Cl)c2ccccc2n1-c1ccccc1	-8.33% (inactive)
O=C1CN(Cc2ccccc2)S(=O)(=O)c2ccccc21	-2.75% (inactive)
O=C(Cc1ccccc1)Nc1cccc(C(=O)N/N=C/c2ccco2)c1	23.9% (inactive)
CCCC[C@]12Cc3cc(OC)c(OC)cc3C(O1)C1=C(CC3(CCCCC3)OC1=O)O2	inactive
N#Cc1cc([N+](=O)[O-])ccc1NCC1CCCO1 (centres undefined)	-5.89% (inactive)
C1=C(CCNc2ncnc3c2cnn3-c2ccccc2)CCCC1	190% (active)
Cc1cc(C)c2nc(N3CCC(C(=O)NCCN4CCOCC4)CC3)sc2c1	17.8% (inactive)
CCc1ccc(N2CC(C(=O)N3CCCCCC3)CC2=O)cc1 (centres undefined)	16% (inactive)
CCOC(=O)C(CC)/C(C)=N\NC(=O)c1cccc(C)c1 (centres undefined)	66.3% (active)
Cn1c(CCc2ccccc2)nnc1SCC(N)=O	-2.98% (inactive)
CCOc1ccc(-n2c(SCC(=O)OC)nc3sc4c(c3c2=O)CCN(C)C4)cc1	11.7% (inactive)
COc1cccc(NC(=O)c2nn(-c3ccc(OC)cc3OC)c(=O)c3ccccc23)c1	-8.21% (inactive)
COc1ccc(OCC(=O)N2CCOCC2)cc1	51.9% (inactive)
COc1cc(C(=O)OCc2ccc([N+](=O)[O-])cc2)cc(OC)c1OC	-13.3% (inactive)
Cc1ccc(-n2c(SCC(=O)NCCC3=CCCCC3)nc3n[nH]c(C)c3c2=N)cc1Cl	-4.66% (inactive)
COCCCNC(=O)[C@H]1N2C(=O)c3ccccc3C2SC1(C)C (some centres undefined)	-3.4% (inactive)
COc1ccc(NC(=O)CSCc2ccc([N+](=O)[O-])cc2)cc1OC	-3.27% (inactive)
COc1cc(C(C(=O)NC2CCCC2)N(C(=O)c2ccco2)c2ccccc2C(C)=O)cc(OC)c1OC (centres undefined)	-3.47% (inactive)
CC(=O)c1ccc(NC(=O)CSC(=S)N2CCCC2)cc1	-2.78% (inactive)
O=C(N/N=C/c1ccc([N+](=O)[O-])cc1)c1c[nH]c2ccccc12	35.6% (inactive)

Structure (SMILES)	inhibition
COC(=O)c1ccc2c(C(C)(C)O)c(C(C)(C)O)[nH]c2c1	25.7% (active)
CCN(CC)S(=O)(=O)c1ccc(NC(=O)c2cccnc2Cl)c(NC(=O)c2cccnc2Cl)c1	-4.86% (inactive)
COc1ccccc1N1CCN(S(=O)(=O)CCNC(=O)c2ccc(OC(C)C)cc2)CC1	-4.39% (inactive)
CCOc1ccc2nc(/N=C/c3nc(-c4ccccc4)oc3O)sc2c1	-1.97% (inactive)
COc1cc(NC(=O)C2=C(C)OCCS2)c(Cl)cc1C(=O)NCCN1CCN(C)CC1	-4.3% (inactive)
CC(=O)c1ccc(NC(=O)Nc2ccc([N+](=O)[O-])cc2C)cc1	-6.96% (inactive)
CCCc1cc(=O)[nH]c(SCC(=O)N2C(C)CCCC2C)n1 (centres undefined)	1.9% (inactive)
O=C(CCc1nnc2ccc(NCc3ccccc3Cl)nn12)NCC1CCN(C2CCCC2)C1 (centres undefined)	8.94% (inactive)
Cc1nc2ccc(C(=O)N/N=C/c3ccc(O)cc3)cc2[nH]1	22.1% (inactive)
Cc1cc(C(F)(F)F)n2ncc(-c3ccccc3)c2n1	-2.7% (inactive)
O=C(c1ccccc1)c1ccc(OC(=O)N2CCCC2)cc1	47.5% (active)
Cc1cc(C)cc(NC(=O)CN2C(=O)c3ccccc3C2=O)c1	-7.16% (inactive)
Cc1ccc(C(=O)N/C(=C\c2ccc(F)cc2)C(=O)NCCN2CCOCC2)cc1	-6.91% (inactive)
COCCCNC(=S)N1CCN(c2nc(-c3cccc(OC)c3)cs2)CC1	21.1% (inactive)
C/C(=N\NC(=O)c1nc(C)cc(C)n1)c1ccccc1	86.5% (active)
CCc1ccccc1S(=O)(=O)Cc1ccc(C(=O)NCCc2ccccc2)o1	6.5% (inactive)
Cc1ccc(NC(=O)c2csc3c2CCCC3)cc1	110% (active)
O=C(CN1CCN(S(=O)(=O)/C=C/c2ccccc2)CC1)Nc1ccc(N2CCOCC2)cc1	-7.43% (inactive)
N=c1c2c(-c3ccccc3)c(-c3ccccc3)n(Cc3ccccc3)c2ncn1CCCO	-13.5% (inactive)
O=C(/C=C/Nc1ccccc1)c1cnc(-c2ccccc2)s1	-10.9% (inactive)
O=C(Nc1cccc(O)c1)c1ccc(C(=O)c2ccccc2)o1	88% (active)
O=C(CSc1cccc[n+]1[O-])c1ccc(-c2ccccc2)cc1	142% (active)
O=C(NCc1cccnc1)Nc1ccccc1F	19.6% (inactive)
O=C(Cc1cccs1)NCc1cccc(C(F)(F)F)c1	61.9% (active)
